Reference: the supplement of paper PMC11732987, “Enantioselective OTUD7B fragment discovery through chemoproteomics screening and high-throughput optimisation” (Communications Chemistry, 2025)

Experiments:
Experiment in all cases: log2 ratio of Biotin-Ahx-Ub-VS probe labelling (fragment/DMSO); higher = less target engagement (more negative = stronger competition), active = hit call of the paper (q ≤ 0.05, log2 ratio ≤ -1)
Settings in all cases: compound concentration: 200 uM; treatment time: 3 h
[1] = target: T1, USP42 (UniProt Q9H9J4)
T1 sequence (whole entry): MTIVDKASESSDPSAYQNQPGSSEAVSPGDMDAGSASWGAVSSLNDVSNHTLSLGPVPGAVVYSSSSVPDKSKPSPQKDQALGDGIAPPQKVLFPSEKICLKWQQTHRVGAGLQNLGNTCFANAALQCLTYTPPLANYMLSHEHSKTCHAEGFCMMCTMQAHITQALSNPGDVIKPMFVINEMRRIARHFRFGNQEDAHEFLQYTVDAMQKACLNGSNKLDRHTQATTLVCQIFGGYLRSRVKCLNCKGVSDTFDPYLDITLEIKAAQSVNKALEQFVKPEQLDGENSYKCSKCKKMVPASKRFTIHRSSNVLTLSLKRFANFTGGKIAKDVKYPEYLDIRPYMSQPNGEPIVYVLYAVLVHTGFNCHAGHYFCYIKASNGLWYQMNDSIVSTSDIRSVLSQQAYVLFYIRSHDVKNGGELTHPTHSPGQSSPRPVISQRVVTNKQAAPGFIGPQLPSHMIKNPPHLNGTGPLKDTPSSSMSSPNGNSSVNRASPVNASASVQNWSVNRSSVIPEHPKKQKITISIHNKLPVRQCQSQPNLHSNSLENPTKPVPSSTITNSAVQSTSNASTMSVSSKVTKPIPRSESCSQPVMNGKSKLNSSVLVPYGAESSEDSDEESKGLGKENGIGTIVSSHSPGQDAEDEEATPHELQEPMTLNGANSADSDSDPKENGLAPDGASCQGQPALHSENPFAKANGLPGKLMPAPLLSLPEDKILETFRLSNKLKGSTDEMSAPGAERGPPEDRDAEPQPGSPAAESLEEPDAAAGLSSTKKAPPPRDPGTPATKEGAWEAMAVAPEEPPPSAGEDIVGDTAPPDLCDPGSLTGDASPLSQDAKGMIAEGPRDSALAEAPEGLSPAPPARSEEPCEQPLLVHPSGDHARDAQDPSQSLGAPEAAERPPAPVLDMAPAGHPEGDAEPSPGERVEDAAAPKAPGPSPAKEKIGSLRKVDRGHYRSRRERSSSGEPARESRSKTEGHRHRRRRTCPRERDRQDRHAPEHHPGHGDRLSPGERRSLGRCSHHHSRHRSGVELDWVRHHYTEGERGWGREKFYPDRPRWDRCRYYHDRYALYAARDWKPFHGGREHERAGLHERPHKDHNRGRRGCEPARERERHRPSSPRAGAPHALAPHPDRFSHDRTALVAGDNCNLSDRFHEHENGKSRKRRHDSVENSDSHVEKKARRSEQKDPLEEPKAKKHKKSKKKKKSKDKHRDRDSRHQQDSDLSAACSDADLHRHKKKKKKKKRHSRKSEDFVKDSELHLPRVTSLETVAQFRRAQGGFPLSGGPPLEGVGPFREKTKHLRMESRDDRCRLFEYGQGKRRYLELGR
Method in brief: (§1)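 Average log2 ratios of fragment over vehicle were obtained by unpaired t-test from global-median-normalised Spectronaut label-free quantities. Proteins with ≥2 unique peptides were included. HEK293T lysate (495 µg per sample) was treated in triplicate with fragment at 200 µM or vehicle for 3 h, then with Biotin-Ahx-Ub-VS at 0.5 µM final for 1 h, and labelled DUBs were NeutrAvidin-enriched and run by diaPASEF LC-MS/MS.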

[2] = target: USP46 (UniProt P62068)
Sequence of USP46 (P62068 whole entry): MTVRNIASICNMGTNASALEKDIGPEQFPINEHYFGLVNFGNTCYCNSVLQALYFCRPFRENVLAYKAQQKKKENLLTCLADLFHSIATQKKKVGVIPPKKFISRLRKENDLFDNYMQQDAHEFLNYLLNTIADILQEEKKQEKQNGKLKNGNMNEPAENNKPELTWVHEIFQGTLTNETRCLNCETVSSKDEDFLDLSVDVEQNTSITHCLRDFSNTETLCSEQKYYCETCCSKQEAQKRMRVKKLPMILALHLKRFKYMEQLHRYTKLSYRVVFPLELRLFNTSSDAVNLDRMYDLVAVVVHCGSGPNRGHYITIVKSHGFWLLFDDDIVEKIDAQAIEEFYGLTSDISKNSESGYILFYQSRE
Method in brief: as §1

[3] = target: T2, USP47 (UniProt Q96K76)
T2 sequence (whole entry): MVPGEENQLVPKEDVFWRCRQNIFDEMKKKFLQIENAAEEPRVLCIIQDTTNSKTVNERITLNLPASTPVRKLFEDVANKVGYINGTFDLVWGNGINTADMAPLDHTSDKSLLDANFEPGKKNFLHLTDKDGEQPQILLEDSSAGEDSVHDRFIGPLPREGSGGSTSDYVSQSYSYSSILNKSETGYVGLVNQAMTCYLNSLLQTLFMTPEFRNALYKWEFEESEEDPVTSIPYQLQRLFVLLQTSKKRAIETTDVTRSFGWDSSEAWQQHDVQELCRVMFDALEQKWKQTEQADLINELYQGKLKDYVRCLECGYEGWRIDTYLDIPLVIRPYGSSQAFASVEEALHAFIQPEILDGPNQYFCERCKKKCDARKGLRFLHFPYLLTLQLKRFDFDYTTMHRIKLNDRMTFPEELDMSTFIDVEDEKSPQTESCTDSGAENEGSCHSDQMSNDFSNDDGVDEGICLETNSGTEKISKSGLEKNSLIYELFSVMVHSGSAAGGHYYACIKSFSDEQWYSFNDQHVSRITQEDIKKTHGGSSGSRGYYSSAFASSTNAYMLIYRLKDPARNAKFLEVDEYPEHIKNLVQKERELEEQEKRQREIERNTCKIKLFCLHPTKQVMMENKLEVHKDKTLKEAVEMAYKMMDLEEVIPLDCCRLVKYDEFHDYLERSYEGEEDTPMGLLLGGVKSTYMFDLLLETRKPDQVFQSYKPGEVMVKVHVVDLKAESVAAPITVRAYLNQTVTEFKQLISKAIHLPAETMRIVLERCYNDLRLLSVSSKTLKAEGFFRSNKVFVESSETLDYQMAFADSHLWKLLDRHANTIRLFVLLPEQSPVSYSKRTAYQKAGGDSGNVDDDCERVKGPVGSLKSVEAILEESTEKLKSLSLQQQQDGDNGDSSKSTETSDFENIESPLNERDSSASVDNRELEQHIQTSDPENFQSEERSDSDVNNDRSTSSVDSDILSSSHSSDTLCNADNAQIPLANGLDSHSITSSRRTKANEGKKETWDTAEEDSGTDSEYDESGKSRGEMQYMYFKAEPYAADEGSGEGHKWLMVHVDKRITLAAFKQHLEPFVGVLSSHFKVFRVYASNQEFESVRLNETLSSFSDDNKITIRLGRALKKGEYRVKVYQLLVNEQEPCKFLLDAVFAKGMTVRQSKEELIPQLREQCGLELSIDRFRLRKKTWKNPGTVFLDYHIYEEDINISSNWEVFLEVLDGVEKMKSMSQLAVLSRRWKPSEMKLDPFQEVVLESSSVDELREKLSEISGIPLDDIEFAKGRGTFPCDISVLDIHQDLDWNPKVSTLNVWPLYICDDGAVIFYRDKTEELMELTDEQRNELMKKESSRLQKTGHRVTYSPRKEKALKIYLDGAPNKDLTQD
Method in brief: as §1

[4] = target: T3, USP48 (UniProt Q86UV5)
T3 sequence (whole entry): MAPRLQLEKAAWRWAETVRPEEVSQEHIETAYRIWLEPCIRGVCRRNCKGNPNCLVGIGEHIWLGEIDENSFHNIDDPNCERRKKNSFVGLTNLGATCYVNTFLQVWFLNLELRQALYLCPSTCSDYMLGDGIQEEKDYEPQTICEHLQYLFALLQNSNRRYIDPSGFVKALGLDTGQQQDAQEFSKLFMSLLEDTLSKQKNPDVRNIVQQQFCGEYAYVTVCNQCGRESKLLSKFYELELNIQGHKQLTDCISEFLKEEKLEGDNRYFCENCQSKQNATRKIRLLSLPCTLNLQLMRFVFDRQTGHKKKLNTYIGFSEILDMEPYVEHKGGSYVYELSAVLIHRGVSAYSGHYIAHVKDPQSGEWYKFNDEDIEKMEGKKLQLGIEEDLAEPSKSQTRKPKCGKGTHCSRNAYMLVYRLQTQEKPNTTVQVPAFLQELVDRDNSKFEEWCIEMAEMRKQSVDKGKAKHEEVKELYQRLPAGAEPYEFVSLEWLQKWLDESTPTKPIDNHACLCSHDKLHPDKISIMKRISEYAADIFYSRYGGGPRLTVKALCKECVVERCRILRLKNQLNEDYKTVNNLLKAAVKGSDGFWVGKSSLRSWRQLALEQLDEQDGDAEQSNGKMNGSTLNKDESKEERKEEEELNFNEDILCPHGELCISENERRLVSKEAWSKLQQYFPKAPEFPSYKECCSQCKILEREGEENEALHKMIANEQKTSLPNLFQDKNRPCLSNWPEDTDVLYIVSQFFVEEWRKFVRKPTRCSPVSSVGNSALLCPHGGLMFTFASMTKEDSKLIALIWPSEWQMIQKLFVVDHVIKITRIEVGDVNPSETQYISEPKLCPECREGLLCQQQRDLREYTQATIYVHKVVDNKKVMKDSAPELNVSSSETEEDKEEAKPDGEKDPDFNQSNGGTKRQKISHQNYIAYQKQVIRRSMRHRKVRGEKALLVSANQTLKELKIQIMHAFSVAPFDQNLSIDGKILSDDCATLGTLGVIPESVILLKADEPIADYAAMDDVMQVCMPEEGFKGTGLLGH
Method in brief: as §1

[5] = target: T4, USP5 (UniProt P45974)
T4 sequence (whole entry): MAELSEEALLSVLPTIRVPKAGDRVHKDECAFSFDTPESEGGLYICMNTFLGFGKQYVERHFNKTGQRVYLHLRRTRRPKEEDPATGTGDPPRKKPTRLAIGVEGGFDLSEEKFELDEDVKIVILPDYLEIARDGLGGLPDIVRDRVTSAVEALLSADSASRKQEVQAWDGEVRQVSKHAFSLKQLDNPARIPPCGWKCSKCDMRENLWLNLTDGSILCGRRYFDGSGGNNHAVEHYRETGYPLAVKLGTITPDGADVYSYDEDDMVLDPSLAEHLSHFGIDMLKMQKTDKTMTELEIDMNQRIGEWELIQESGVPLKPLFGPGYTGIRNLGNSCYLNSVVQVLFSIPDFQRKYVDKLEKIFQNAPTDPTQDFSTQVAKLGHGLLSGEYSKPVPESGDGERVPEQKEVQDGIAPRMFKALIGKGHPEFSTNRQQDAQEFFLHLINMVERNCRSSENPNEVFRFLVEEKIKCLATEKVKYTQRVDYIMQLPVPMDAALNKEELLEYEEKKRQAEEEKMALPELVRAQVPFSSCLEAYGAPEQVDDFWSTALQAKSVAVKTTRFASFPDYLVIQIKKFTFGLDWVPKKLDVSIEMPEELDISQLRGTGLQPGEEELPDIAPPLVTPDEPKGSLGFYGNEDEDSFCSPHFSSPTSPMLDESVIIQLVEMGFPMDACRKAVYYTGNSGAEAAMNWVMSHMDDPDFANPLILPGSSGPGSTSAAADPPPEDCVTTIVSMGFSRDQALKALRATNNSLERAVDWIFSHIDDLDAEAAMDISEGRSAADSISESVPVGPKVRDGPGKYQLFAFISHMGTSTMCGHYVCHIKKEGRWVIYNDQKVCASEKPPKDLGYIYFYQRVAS
Method in brief: as §1

[6] = target: USP54 (UniProt Q70EL1)
Sequence of USP54 (Q70EL1 whole entry): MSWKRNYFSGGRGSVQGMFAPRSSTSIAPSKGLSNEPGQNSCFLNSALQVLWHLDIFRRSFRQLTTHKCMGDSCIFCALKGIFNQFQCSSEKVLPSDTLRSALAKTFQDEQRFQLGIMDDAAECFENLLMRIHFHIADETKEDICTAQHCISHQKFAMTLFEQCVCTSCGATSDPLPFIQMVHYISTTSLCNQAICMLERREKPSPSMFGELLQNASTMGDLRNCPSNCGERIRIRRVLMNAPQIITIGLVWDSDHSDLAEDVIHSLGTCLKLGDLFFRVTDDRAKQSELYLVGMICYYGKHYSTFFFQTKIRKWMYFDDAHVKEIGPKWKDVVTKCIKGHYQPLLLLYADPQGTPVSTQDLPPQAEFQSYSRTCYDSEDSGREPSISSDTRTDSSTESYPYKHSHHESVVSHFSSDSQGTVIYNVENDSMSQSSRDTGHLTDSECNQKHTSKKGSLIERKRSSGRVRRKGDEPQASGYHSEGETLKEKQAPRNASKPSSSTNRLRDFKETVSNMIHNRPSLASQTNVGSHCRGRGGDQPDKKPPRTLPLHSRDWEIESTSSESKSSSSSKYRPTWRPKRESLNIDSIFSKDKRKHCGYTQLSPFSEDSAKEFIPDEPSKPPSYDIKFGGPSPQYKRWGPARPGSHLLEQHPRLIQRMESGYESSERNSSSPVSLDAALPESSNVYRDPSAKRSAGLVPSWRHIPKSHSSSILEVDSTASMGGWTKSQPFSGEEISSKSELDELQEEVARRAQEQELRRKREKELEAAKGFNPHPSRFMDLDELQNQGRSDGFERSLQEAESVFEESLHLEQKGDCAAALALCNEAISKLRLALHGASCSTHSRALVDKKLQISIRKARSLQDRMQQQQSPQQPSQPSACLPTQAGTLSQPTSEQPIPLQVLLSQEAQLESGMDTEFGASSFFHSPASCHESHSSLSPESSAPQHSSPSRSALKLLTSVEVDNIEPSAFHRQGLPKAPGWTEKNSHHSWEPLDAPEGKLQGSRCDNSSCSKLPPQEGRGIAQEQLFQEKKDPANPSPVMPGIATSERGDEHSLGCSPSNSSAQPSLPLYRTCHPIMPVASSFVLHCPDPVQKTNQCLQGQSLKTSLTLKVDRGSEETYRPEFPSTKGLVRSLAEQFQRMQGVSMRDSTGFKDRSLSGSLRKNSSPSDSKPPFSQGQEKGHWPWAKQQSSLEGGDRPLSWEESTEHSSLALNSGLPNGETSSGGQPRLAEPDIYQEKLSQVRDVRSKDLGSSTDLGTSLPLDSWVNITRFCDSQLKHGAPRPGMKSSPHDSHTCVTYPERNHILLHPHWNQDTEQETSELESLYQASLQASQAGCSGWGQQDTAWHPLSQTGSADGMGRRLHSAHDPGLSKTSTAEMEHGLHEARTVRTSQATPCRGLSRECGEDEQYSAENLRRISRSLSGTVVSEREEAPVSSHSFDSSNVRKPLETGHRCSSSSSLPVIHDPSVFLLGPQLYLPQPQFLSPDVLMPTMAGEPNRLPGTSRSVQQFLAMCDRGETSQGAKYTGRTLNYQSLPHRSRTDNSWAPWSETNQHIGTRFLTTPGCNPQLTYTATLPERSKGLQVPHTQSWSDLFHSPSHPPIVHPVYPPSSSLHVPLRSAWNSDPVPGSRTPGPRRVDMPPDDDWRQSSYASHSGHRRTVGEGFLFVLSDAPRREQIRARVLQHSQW
Method in brief: as §1

[7] = target: USP7 (UniProt Q93009)
Sequence of USP7 (Q93009 whole entry, looked up): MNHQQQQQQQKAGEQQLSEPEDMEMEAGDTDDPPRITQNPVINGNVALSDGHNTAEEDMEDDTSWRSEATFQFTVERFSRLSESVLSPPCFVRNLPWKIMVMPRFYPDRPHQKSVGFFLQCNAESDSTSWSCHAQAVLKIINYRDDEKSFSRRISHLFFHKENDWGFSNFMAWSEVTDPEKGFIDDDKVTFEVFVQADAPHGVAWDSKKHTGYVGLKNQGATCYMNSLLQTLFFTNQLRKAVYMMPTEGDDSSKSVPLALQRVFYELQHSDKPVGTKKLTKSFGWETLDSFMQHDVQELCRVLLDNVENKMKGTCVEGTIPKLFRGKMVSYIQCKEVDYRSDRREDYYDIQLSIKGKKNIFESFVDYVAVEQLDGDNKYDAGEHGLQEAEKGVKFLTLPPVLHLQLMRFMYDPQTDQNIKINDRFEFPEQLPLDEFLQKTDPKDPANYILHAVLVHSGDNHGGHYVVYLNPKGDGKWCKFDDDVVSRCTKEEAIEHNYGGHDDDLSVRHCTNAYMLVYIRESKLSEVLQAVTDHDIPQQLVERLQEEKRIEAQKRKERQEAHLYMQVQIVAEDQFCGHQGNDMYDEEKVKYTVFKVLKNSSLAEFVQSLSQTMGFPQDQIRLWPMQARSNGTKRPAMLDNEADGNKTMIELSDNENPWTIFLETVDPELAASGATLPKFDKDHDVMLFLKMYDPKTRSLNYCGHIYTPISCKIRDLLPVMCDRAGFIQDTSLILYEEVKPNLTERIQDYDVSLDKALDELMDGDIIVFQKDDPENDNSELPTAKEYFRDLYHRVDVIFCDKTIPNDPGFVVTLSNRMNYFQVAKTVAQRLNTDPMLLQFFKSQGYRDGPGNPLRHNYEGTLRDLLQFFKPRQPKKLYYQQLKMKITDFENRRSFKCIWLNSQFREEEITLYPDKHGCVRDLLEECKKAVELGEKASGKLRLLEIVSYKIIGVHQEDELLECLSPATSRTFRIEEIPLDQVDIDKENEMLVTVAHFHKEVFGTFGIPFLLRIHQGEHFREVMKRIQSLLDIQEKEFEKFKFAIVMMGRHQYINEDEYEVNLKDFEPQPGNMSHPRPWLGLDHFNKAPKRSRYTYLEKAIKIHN
Method in brief: as §1

[8] = target: T5, USP8 (UniProt P40818)
T5 sequence (whole entry): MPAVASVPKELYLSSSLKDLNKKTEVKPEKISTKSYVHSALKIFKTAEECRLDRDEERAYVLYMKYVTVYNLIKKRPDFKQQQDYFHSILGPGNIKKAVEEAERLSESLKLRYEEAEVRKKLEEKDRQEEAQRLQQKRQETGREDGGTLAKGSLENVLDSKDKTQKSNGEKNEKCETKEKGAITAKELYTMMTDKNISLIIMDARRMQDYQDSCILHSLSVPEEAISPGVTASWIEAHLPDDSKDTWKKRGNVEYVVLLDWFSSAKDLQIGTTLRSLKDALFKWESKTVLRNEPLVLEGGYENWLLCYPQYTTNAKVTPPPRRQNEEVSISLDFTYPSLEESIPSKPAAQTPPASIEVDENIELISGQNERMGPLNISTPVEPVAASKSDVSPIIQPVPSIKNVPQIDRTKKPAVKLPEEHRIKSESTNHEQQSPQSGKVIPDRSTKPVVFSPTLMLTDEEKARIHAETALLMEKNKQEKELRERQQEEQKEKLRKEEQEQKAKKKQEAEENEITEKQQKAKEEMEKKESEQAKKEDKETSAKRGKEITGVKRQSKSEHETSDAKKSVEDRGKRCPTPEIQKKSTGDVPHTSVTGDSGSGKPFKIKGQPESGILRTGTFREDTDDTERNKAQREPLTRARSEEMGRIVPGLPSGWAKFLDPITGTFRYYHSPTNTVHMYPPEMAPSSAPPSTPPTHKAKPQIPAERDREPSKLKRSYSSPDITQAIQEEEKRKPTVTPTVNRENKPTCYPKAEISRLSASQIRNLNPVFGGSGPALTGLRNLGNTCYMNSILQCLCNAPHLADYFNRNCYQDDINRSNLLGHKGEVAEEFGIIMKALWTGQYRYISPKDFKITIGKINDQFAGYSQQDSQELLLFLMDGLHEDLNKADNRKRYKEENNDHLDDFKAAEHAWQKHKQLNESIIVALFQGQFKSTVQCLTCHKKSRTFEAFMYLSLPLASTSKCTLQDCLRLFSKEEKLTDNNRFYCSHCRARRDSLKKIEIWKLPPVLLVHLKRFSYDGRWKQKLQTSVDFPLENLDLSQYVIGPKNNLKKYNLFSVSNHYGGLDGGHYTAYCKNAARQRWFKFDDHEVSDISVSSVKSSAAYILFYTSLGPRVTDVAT
Method in brief: as §1

[9] = target: USP9X (UniProt Q93008)
Method in brief: as §1

[10] = target: UniProt O00487
Sequence of UniProt O00487 (O00487 whole entry): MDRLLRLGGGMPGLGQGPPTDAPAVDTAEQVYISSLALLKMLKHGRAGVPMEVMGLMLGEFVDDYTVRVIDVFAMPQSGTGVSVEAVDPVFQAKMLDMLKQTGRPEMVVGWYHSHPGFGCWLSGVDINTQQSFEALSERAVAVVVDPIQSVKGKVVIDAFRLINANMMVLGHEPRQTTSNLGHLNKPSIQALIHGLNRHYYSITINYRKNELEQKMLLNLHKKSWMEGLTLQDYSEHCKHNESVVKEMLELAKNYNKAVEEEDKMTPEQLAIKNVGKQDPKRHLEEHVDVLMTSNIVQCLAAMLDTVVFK
Method in brief: as §1

Measured: log2 ratio of Biotin-Ahx-Ub-VS probe labelling

Cc1cccnc1NC(=O)C1CCN(C(=O)CCl)CC1.Cl
inactive: [1] -0.427 | [2] -0.0664 | [3] -0.337 | [4] -0.172 | [5] -0.0361 | [6] 0.628 | [7] -0.121 | [8] -0.221 | [9] -0.327 | [10] 0.014
